Hit rate of the full screen: of about 190,000 compounds, about 810 (0.43%) were called active. Rule as the data show it: active = inhibition above about 50%; inactive = the rest. The sample as a whole holds a higher share of actives than the screen did.
Target: Mannose-6-phosphate isomerase (Homo sapiens) (UniProt P34949)
Assay: inhibitors of human PMI, primary screen, biochemical, fluorescence intensity, coupled assay (AID 1209);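 also: plate controls were DMSO vehicle for no effect and wells lacking substrate for full effect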
Conditions: purified PMI enzyme, at 20 µM, active compounds read high

Mannose-6-phosphate isomerase (Homo sapiens), sequence (P34949 whole entry, looked up): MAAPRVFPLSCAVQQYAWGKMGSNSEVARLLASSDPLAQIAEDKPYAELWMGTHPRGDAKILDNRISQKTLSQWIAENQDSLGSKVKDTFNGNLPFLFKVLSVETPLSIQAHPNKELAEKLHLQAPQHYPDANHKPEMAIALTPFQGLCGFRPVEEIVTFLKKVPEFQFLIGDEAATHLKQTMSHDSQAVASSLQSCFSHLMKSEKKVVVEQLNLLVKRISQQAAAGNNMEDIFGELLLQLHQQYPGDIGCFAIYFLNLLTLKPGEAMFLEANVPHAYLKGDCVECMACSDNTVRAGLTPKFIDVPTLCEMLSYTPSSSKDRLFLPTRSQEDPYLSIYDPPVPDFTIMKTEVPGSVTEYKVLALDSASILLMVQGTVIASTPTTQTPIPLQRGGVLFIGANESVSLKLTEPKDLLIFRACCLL

inhibition, active:
CN(C)/C=C1\Oc2ccc3ccccc3c2C1=O 86.5%
O=C(O)/C=C/C(=O)Nc1ccccc1C(=O)OCC(=O)c1ccc2c(c1)OCCO2 108%
Cc1ccc(-c2nnc(-c3ccc(NC(=O)c4ccco4)cc3)o2)cc1 75.9%
O=C(Cc1csc(NC(=O)c2ccccc2)n1)NO 67.6%
O=C(O)CN1C(=O)/C(=C/c2ccc(SCc3ccccc3)o2)SC1=S 85.2%
CCN(CC)S(=O)(=O)c1cccc(C(=O)N/N=C/c2ccc(O)c(O)c2O)c1 77.7%
CCOC(=O)c1sc(N/N=C/c2ccccc2)nc1C 60.3%
COc1ccc(C2NC(=O)NC3=C2CCc2ccccc23)cc1 (stereo not given) 70.7%
CCOC(=O)c1sc(=S)n(-c2cccc(OC)c2)c1N 63.2%
O=C(Nc1nc(-c2ccncc2)cs1)C1COc2ccccc2O1 (stereo not given) 61.7%
Cc1cccc(NCc2ccc(O)c3ncccc23)c1C 60.4%
NS(=O)(=O)c1ccc(NC(=S)NCc2ccco2)cc1 55.4%
COCCN=C1Sc2nc3c(C)cccc3cc2CN1Cc1ccco1 51%
Brc1cccc(-c2nnc3sc(CN4CCC5(CC4)OCCO5)cn23)c1 101%
O=c1c(O[C@@H]2O[C@H](CO)[C@@H](O)[C@H](O)[C@H]2O)c(-c2ccc(O)c(O)c2)oc2cc(O)cc(O)c12 62.8%
COc1nc(/C(N)=N/O)nc(N2CCCCC2)n1 66.9%
O=c1[nH]c2ccccc2c(O)c1O 71.8%
COc1ccc(C(c2sc3nc(C)nn3c2O)N2CCc3ccccc3C2)cc1 (stereo not given) 72.5%
COc1ccc(-c2nc3ccccc3c(=O)n2NC(=S)N(C)C)cc1 57.4%

inhibition, inactive:
CC1(C)C(=O)C2(CCCCC2)C(=O)OC1c1cccn1-c1ccc([N+](=O)[O-])cc1 (stereo not given) 2.5%
COc1ccc(CNc2nc(-c3cccnc3)nn2C(=O)C(C)C)cc1 1.5%
Cc1ccc(C(=O)CSc2nc3cc(S(=O)(=O)N4CCOCC4)ccc3o2)cc1 25.2%
C=CCNC(=O)c1cc(C(=O)C(C)c2ncc(C(F)(F)F)cc2Cl)c[nH]1 (stereo not given) 0.9%
S=c1[nH]nc(C2COc3ccccc3O2)o1 (stereo not given) -16.3%
O=C1N2CCCc3cccc(c32)C12Nc1ccccc1S2 (stereo not given) 22.1%
N#C/C(=C\c1cccc(NC(=O)c2ccccc2Cl)c1)C(=O)NCCc1ccccc1 10.1%
O=C(NCc1ccccc1)C(c1cccs1)N(C(=O)c1csnn1)C1CC1 (stereo not given) 4.8%
COC(=O)c1cc(-c2ccccc2)n[nH]1 7.7%
CCOC(=O)C1CCCN(C(=O)Cn2nc(Cc3cccnc3)c3ccccc3c2=O)C1 (stereo not given) 5.7%
Cc1nn(C)c(C)c1N1C(=O)c2cccc3c(Br)ccc(c23)C1=O -0.5%
CC(=O)Nc1ccc(S(=O)(=O)Nc2ccc(F)c([N+](=O)[O-])c2)cc1 -2.3%
CCC1N=C(SC)NC(C)=C1C(=O)c1ccccc1 (stereo not given) -36.6%
OCC(CO)(CO)N=Cc1c(O)ccc2ccccc12 37.3%
Clc1ccc(CSc2ncn[nH]2)cc1 7.1%
COc1ccc(/C(O)=C2\C(=O)C(=O)N(CCN(C)C)C2c2cc(OC)c(OC)c(OC)c2)c(C)c1 (stereo not given) -21.3%
CCOC(=O)c1ccccc1Nc1cc(C)nc2nc(C)nn12 5.5%
CCOC(=O)c1sc(NC(=O)c2ccc(Br)o2)cc1C 11.7%
CCOC(=O)c1c(NC(=S)Nc2ccc(Cl)cc2)sc(C)c1C -3.5%
CCN(CC)c1ccc(NC(=O)COc2ccccc2C#N)cc1S(=O)(=O)Nc1ccccc1OC -5.1%
N#CC(C(=O)NC1CCCCC1)c1nc2ccccc2nc1N1CCN(c2ccc(F)cc2)CC1 (stereo not given) 7.4%
Cc1cc(SCC(=O)N/N=C/c2ccc(O)cc2O)c(C)cc1Br -12.7%
CN1CSC2=C(C#N)C(c3cccc(OCc4ccccc4)c3)CC(=O)N2C1 (stereo not given) 29.7%
O=C(/C=C/c1ccc(N2CCCCC2)c([N+](=O)[O-])c1)c1ccc(S(=O)(=O)N2CCCC2)cc1 0%
Cc1cccc(C=Nc2ccc3c4c(cccc24)CC3)c1O 44.8%
N#Cc1c(N2CCCC2)nc(N)c2c(N)nc(N3CCCC3)cc12 6.9%
O=C(Cc1c[nH]c2ccccc12)N1CCN(c2ccccc2)CC1 -10.2%
Cc1ccc(-c2nnc3n2N=C(c2ccc(Br)cc2)CS3)cc1 -12.4%
CCN(CC)c1ccc(/C=N/N=C(c2ccccc2)c2ccccc2)c(O)c1 0.4%
CCOc1ccc(N2C(=O)CC(N(CCc3ccc(OC)c(OC)c3)C(=S)Nc3ccccc3)C2=O)cc1 (stereo not given) 19.8%
Cn1c(Cc2ccccc2)nnc1SCC(=O)Nc1cccc(S(=O)(=O)NC2=NCCCCC2)c1 5%
O=C1CNC(=O)N1CC(O)Cn1c2ccccc2c2ccccc21 (stereo not given) 5.5%
COc1cc(C2NC(=O)NC(c3ccccc3)=C2C(C)=O)ccc1OCC#N (stereo not given) 20.2%
O=C(CSc1nc2ccccc2c(=O)n1CCCN1CCOCC1)N1CCN(c2ccccc2)CC1 -4.4%
Cc1cc(C)n2nc(SCC(=O)c3cc(C)n(CC4CCCO4)c3C)nc2n1 (stereo not given) -13.5%
CCOC(=O)C1(C)C=C(Nc2ccc(OCC)cc2)C(=O)N1c1ccccc1 (stereo not given) 11.1%
CCNS(=O)(=O)c1ccc(NC(=S)NCc2ccco2)cc1 35.3%
O=C(CCN1CCN(c2ccccc2F)CC1)Nc1ccccc1F -9.9%
Cc1cc(C)n2nc(CCc3nc4nc(C)cc(C)n4n3)nc2n1 -4.4%
CCOc1ccc(/C=C2\SC(=S)NC2=O)cc1OC -12%
O=C(COc1ccc(Cl)cc1)NCC(=O)N/N=C/c1cccs1 2.8%
Cc1cccc(NCc2ccc(O)c3ncccc23)c1 42.5%
Cc1nc(SCC(=O)c2ccc(F)cc2)n[nH]1 -6.3%
Oc1cccc(/C=N/Nc2cc(N3CCCC3)nc(N3CCCC3)n2)c1 41.2%
C=CCc1ccccc1OCCOc1ccc([N+](=O)[O-])cc1/C=N/NC(N)=O 3.8%
O=C(NCc1ccccc1)c1sc(=S)n2c1[nH]c(=O)c1ccccc12 4.9%
O=[N+]([O-])c1ccc(N2CCN(S(=O)(=O)c3ccc4ccccc4c3)CC2)cc1NCC1CCCO1 (stereo not given) 5.7%
Cc1cc(C)n(-c2cc(N3CCN(S(=O)(=O)c4ccc(Br)cc4)CC3)ccc2[N+](=O)[O-])n1 13.5%
COc1ccc2nc(/N=C\N(C)C)sc2c1 7%
CCOc1ccccc1NC(=O)NCc1cccnc1 0.3%
O=C(CCn1ccnc1)Nc1ccc2ccccc2c1 13.1%
Cc1ccc(-c2nc3ccccc3c(=O)n2NC(=S)N(C)C)cc1 16.6%
O=C(Nc1ccccc1)c1sccc1Oc1ccc([N+](=O)[O-])cc1F -6%
COc1ccc(C2CC2/C(C)=N/OC(=O)c2cccs2)cc1 (stereo not given) -5.4%
O=C1SC(SC(=Nc2ccccc2)Nc2ccccc2)C(=O)N1c1ccccc1 (stereo not given) -11.6%
Cc1ccsc1/C=C/c1ccc2cccc(O)c2n1 -6.3%
Oc1cccc(C=NCc2ccccc2)c1O 49.6%
COc1ccc(NC(C)C(=O)N/N=C/c2cc(Br)ccc2OC)cc1 (stereo not given) 11.5%
CCn1c(SCC(=O)Nc2cc(C)on2)nc2c(c1=O)SC(C)C2 (stereo not given) 8.4%
CN(C)CCC(=O)c1cccc(Br)c1 24%
COc1ccc(NC(=O)C(c2ccccc2)N(C)C(=O)CNC(C)=O)cc1 (stereo not given) -1.1%
COc1ccc(CC2(C)OC(c3ccc(Cl)cc3)=NN2C(C)=O)cc1 (stereo not given) 19%
CCOC(=O)COn1c(=O)c(C)[n+]([O-])c2ccccc21 4.8%
COc1ccccc1-n1c(SCC(=O)NC2CCS(=O)(=O)C2)nc2cc([N+](=O)[O-])ccc21 (stereo not given) 5.5%
CC(=O)Nc1cccc(Oc2ncnc3scc(-c4ccc(C(C)C)cc4)c23)c1 12.9%
O=c1cc(CN2CCOCC2)c2c(ccc3ccccc32)o1 1.2%
O=C(Nc1ccc(S(=O)(=O)N2CCOCC2)cc1)c1ccc2c(c1)S(=O)(=O)c1ccccc1C2=O -4.6%
COc1ccc(-c2nnn(CC#N)n2)cc1OC -3.6%
Cc1ccc(C(c2nnnn2C(C)(C)C)N2CCC(C)CC2)cc1 (stereo not given) -7.6%
COc1ccc(/C=C(\C#N)C(=O)OCC(=O)NCc2ccccc2)cc1 0.9%
Clc1ccc(-c2nn3c(-c4ccccn4)nnc3s2)c(Cl)c1 -4.5%
COc1ccc(/C=N/Nc2cc(OC)ncn2)cc1 14.3%
Cc1ccc(C)c(NC(=O)CSc2ccc(-c3ccco3)nn2)c1 8.2%
COc1cc2c(C(=O)OCCN(C)C)c(CSc3ccccc3)n(C)c2cc1Br 3.3%
O=C1CC(Sc2ncn[nH]2)C(=O)N1c1ccccc1 (stereo not given) 42.6%
CCN(CC)c1ccc(/C=N/N2CCOCC2)c(O)c1 19.6%
COCc1[nH]nc2c1C(c1ccc(OC)c(OC)c1)C(C#N)=C(N)O2 (stereo not given) 2%
CCOCCCNC(=O)c1ccc(N2CCOCC2)c(NS(=O)(=O)c2ccc(OC)cc2)c1 -1.6%
CC(C)(C)CC(C)(C)NC(=S)Nc1ccc2nc(-c3ccccn3)c(-c3ccccn3)nc2c1 -21.7%
CC(C)CN(C(=O)CN1CCC(C)CC1)c1c(N)n(CC(C)C)c(=O)[nH]c1=O -5.2%
Cc1ccc[n+](CC(=O)c2ccc(NC(=O)c3ccccc3)cc2)c1 -10.6%
